Results filed as inconclusive are left out. Active and inactive are the calls of the source. Unless noted, calls come from the whole dose curve; as a rule, active = well fitted curve in either direction with a large enough effect (not every such curve was filed as active); inconclusive = small, poorly fitted or top-dose-only effect, or another doubt; inactive = flat fitted curve, though single readings scatter.
Key:
[1] = target: Lysosomal acid glucosylceramidase (Homo sapiens) (UniProt P04062); test: Glucocerebrosidase-p2 (AID 348; in the data active = potency below about 10 µM; note: potency is the fitted concentration of half-maximal effect); details: purified GBA, blue fluorogenic substrate, 40 min
Summary of the method: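 Normal human glucocerebrosidase (0.2 nM) with blue fluorogenic substrate (80 uM final) in citrate/phosphate pH 5.9 with 10mM sodium taurocholate, 0.01% tween-20; 40 min RT, NaOH/glycine stop; fluorescence Ex 365/Em 440; AC50 from a titration from 0.6 nM upwards.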

[2] = AP1 Signaling Pathway (AID 357); details: ME-180 AP-1-bla reporter, EGF-induced, beta-lactamase ratio, 5 h; at 7.69 µM (top of the series) unless noted;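 note: ME-180 reporter cells stimulated with EGF at its EC50 level; % is set by controls: 0 for no effect and ±100 for the full control effect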
Summary of the method: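 Read-out was the 460nm/530nm emission ratio (excitation 405nm) after CCF4 loading for 2.5 hours at room temperature. Cells carried an AP-1-driven beta-lactamase reporter, were stimulated with EC50 EGF plus compound for 5 hours, and AC50 values came from titrations.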

[3] = NFAT Signaling Pathway (AID 444); details: Jurkat NFAT-bla M1, carbachol, beta-lactamase ratio, 5 h; at 7.69 µM (top of the series) unless noted;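 note: carbachol stimulus at about its EC50 of 1 µM final; % is set by controls: 0 for no effect and ±100 for the full control effect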
Summary of the method: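 Read-out: CCF4 FRET ratio (460 nm/530 nm) after 1 h RT dye loading, used for %activity and AC50 from titration series. Cells: Jurkat NFAT-β-lactamase/M1 line, treated with compound plus 1 uM carbachol for 5 h, 37 °C.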

[4] = Stat Signaling Pathway (AID 446); details: ME-180 SIE beta-lactamase reporter, IL-6 stimulated, 5 h; at 7.69 µM (top of the series) unless noted;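 note: ME-180 cervical cancer cells given 40 pM IL-6 alongside compound; SIE-controlled beta-lactamase reporter measured as 460/530 nm FRET emission ratio; % is set by controls: 0 for no effect and ±100 for the full control effect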
Summary of the method: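 Compound effects on IL-6-induced STAT reporter activity were measured in ME-180 cells. After overnight culture, cells were co-treated with 40 pM IL-6 for 5 hrs before beta-lactamase substrate loading at room temperature.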

[5] = target: Glucocorticoid receptor (Homo sapiens) (UniProt P04150); test: GR-GFP Redistribution (AID 450;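 active = compounds whose dose series gives a full or clear partial fitted curve of increased nuclear translocation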; note: potency is the fitted concentration of half-maximal effect); details: U2OS GR-GFP nuclear translocation, laser cytometry, 2 h
[6] = target: Glucocorticoid receptor (Homo sapiens) (UniProt P04150); test: GR-EFC Redistribution (AID 451; calls by dose curve; note: potency is the fitted concentration of half-maximal effect); details: CHO-K1 GR-EFC translocation, beta-gal luminescence, 2 h
Summary of the method: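 Translocation of GR-ED fusion to nuclear EA restores b-gal, read by luminescence after 1 h room-temperature detection. Engineered CHO-K1 biosensor cells, 1,000/well, exposed 2 h at 37 C to titrations up to 46 uM final.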

[7] = target: Mitogen-activated protein kinase 10 (Mus musculus) (UniProt Q61831); test: JNK3 AlphaScreen Assay (AID 530); details: JNK3 lysate, c-Jun phosphorylation; series mostly up to 57.1 µM;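 note: kinase came from lysate of stimulated human HepG2 cells; signal reports phosphorylation of biotinylated GST-cJun 1-79 at Ser73 with 10 µM ATP; % is set by controls: 0 for no effect and ±100 for the full control effect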
Summary of the method: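 Kinase buffer: 20 mM Tris-HCl pH 7.6, 10 mM MgCl2, 1 mM DTT, 0.1 mM Na3VO4, 0.01% Tween-20; ATP 10 uM. Substrate biotin-GST-cJun(1-79), enzyme from activated HepG2 lysates. Detection by Ser73 phospho-antibody AlphaScreen.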

[8] = Confirmation and Secondary Assay for Modulators of Hemoglobin Beta Chain Splicing at IVS2 654 locus (AID 910; active = well fitted curve in the direction sought with a large enough effect; an effect the other way counts as inactive or inconclusive;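 note: HeLa cells stably carrying EGFP split by mutant beta-globin IVS2-654 intron; per-well total GFP intensity by laser scanning cytometry after 2-day treatment; % of control where 0% means no effect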); details: HeLa EGFP-654 splicing reporter, GFP fluorescence, 48 h; series mostly up to 38.3 µM
Summary of the method: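 Readout: per-well total peak green fluorescence (488 nm ex, 500–520 nm em) from objects 5–250 µm, reflecting correct splicing of an EGFP-654 reporter. Compounds were applied for 2 days at 37 °C to overnight-plated HeLa EGFP-654 cells; controls were DMSO and 500 nM IVS2-654 PNA.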

[9] = Confirmation and Secondary Assay for Modulators of Hemoglobin Beta Chain Splicing at IVS2 705 locus (AID 930; active = well fitted curve in the direction sought with a large enough effect; an effect the other way counts as inactive or inconclusive;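 note: HeLa cells stably expressing the EGFP-705 splicing reporter; % of control where 0% means no effect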); details: HeLa EGFP-705 splicing reporter, GFP fluorescence, 48 h; series mostly up to 38.3 µM
Summary of the method: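 Restored EGFP fluorescence after 2-day compound exposure reports splicing correction in IVS2-705 EGFP reporter HeLa cells; positive control was 500 nM splice-blocking PNA oligo. Signal measured as well total peak GFP intensity (488 nm excitation).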

[10] = qHTS Assay for Lipid Storage Modulators (AID 1519; calls by dose curve); details: Drosophila S3 cells, BODIPY lipid droplet/cell ratio, laser cytometry, cells loaded with oleic acid; for activity change, negative = inhibition: at 57.5 µM (top of the series)
Summary of the method: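 Cells seeded at 5,000 per well were treated with compounds over a concentration series and loaded with oleic acid (400 uM, as added). Lipid droplet fluorescence (488 nm excitation, 500-530 nm channel) was read by laser-scanning cytometry and normalized to 20 uM Triacsin C.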

[11] = Primary qHTS for small molecule stabilizers of the endoplasmic reticulum resident proteome: Secreted ER Calcium Modulated Protein (SERCaMP) assay (AID 1508630; active = well fitted curve in the direction sought with a large enough effect; an effect the other way counts as inactive or inconclusive; note: % is set by controls: 0 for no effect and ±100 for the full control effect); details: SH-SY5Y GLuc-SERCaMP (Gaussia luciferase released on ER calcium loss) secretion, thapsigargin, luminescence; series mostly up to 38.4 µM
Summary of the method: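 The SH-SY5Y reporter protocol was run at 3 concentrations up to 38.3 uM (primary) or 11 concentrations (follow-up): 16 h compound, 100 nM thapsigargin for 4 h, then extracellular luciferase luminescence.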

[12] = target: 3',5'-cyclic-AMP phosphodiesterase 4B (Homo sapiens) (UniProt Q07343); test: qHTS Assay for Inhibitors of PDE-IV (AID 607; active = well fitted activation curve with a large enough effect in the main read-out, with a control signal flat, not every such curve was filed as active; note: % of control where 0% means no effect); details: HEK293 ACTOne CNG channel cells, membrane potential fluorescence; series mostly up to 22.9 µM
Summary of the method: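 ACTOne HEK293 cells carry a modified cAMP-gated CNG channel and express endogenous PDE4; plated 1000 cells/well, compounds up to 22.9 uM final. Membrane-potential dye fluorescence (ex 535/em 590) was read; parental cells received 10 uM forskolin + 100 uM RO 20-1724.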

[13] = target: Cytochrome P450 1A2 (Homo sapiens) (UniProt P05177); test: p450-cyp1a2 (AID 410; calls by dose curve;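 note: -100% = full effect of reference inhibitor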); details: recombinant CYP1A2, luciferin-ME demethylation, luminescence; series mostly up to 57 µM
Summary of the method: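 Read-out is luminescence from luciferin produced by CYP1A2 demethylation of Luciferin-ME (100uM, at Km). Detection reagent stopped the 60 min NADPH-dependent reaction; signals were normalized to 57 uM furafylline.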

[14] = target: Cytochrome P450 3A4 (Homo sapiens) (UniProt P08684); test: qHTS Assay for Activators of Cytochrome P450 3A4 (AID 885; active = well fitted curve in the direction sought with a large enough effect; an effect the other way counts as inactive or inconclusive; note: nearly all actives have a fitted effect of over 65% in size; note: potency is the fitted concentration of half-maximal effect); details: recombinant CYP3A4, Luciferin-PPXE luminescence, 60 min; series mostly up to 57.1 µM
Summary of the method: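 CYP3A4 activity: Luciferin-PPXE O-dealkylation, 25uM substrate, 200mM KPO4, RT throughout. Read-out is luciferase luminescence; higher values reflect activation.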

[15] = target: Cytochrome P450 2D6 (Homo sapiens) (UniProt P10635); test: qHTS Assay for Inhibitors and Substrates of Cytochrome P450 2D6 (AID 891; active = well fitted curve in the direction sought with a large enough effect; an effect the other way counts as inactive or inconclusive; note: potency is the fitted concentration of half-maximal effect; nearly all actives have a fitted effect of over 60% in size); details: recombinant CYP2D6, luciferin-ME EGE luminescence; series mostly up to 57.1 µM
Summary of the method: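 Luminescent read-out of luciferin formed by 5 nM human CYP2D6 demethylating 30 uM Luciferin-ME EGE (Km level) over 60 min at room temperature after NADPH regeneration addition. Data normalized to full inhibition by 1.43 uM quinidine.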

[16] = qHTS Assay for Identification of Small Molecule Agonists for Hypoxia Response Element Signaling Pathway (AID 914; active = well fitted activation curve with a large enough effect in the signal ratio, with a control signal flat, not every such curve was filed as active; the % refers to the signal ratio; note: % of control where 0% means no effect); details: ME-180 (cervical carcinoma) HRE-bla reporter, beta-lactamase ratio, CoCl2, 17 h; activation: stronger effect = higher value
Summary of the method: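 AC50 values come from titration-series %Activity, taken as the 460/530nm ratio of CCF4 fluorescence (excitation 405nm). CellSensor HRE-bla ME-180 cells were treated 17 hours at 37 C with compound plus an EC50 level of CoCl2.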

[17] = target: Ubiquitin carboxyl-terminal hydrolase 1 (Homo sapiens) (UniProt O94782); test: Inhibitors of USP1/UAF1: Pilot qHTS (AID 504865; active = well fitted curve in the direction sought with a large enough effect; an effect the other way counts as inactive or inconclusive;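 note: rhodamine fluorescence freed from ubiquitin-rhodamine substrate followed over time; top concentration of the series differs between compounds; % is set by controls: 0 for no effect and ±100 for the full control effect; nearly all actives have a fitted effect of over 35% in size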); details: purified USP1/UAF1, Ub-rhodamine cleavage fluorescence; series mostly up to 54.9 µM
Summary of the method: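 In 50mM HEPES pH 7.8 containing 0.5mM EDTA, 1mM TCEP, 0.1 mg/ml BSA and 0.01% Tween-20, 1nM USP1/UAF1 is exposed to compound for 15 min, then Ub-Rho (150nM final) is added and fluorescence is read over time.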

[18] = target: Cytochrome P450 3A4 (Homo sapiens) (UniProt P08684); test: qHTS Assay for Inhibitors and Substrates of Cytochrome P450 3A4 (AID 884; active = well fitted curve in the direction sought with a large enough effect; an effect the other way counts as inactive or inconclusive; note: potency is the fitted concentration of half-maximal effect; nearly all actives have a fitted effect of over 50% in size); details: recombinant CYP3A4, Luciferin-PPXE luminescence; series mostly up to 57.1 µM
Summary of the method: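 Luminescent readout of luciferin produced by CYP3A4 (20 nM) dealkylation of Luciferin-PPXE, 25 uM (its KM). NADPH-driven reaction ran 60 min at RT after 10 min compound preincubation; data scaled to 57 uM ketoconazole as 100% inhibition.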

[19] = measured here: cell count channel max response
[20] = measured here: lipid channel max response

3',5'-cyclic-AMP phosphodiesterase 4B (Homo sapiens), sequence (Q07343 whole entry, looked up): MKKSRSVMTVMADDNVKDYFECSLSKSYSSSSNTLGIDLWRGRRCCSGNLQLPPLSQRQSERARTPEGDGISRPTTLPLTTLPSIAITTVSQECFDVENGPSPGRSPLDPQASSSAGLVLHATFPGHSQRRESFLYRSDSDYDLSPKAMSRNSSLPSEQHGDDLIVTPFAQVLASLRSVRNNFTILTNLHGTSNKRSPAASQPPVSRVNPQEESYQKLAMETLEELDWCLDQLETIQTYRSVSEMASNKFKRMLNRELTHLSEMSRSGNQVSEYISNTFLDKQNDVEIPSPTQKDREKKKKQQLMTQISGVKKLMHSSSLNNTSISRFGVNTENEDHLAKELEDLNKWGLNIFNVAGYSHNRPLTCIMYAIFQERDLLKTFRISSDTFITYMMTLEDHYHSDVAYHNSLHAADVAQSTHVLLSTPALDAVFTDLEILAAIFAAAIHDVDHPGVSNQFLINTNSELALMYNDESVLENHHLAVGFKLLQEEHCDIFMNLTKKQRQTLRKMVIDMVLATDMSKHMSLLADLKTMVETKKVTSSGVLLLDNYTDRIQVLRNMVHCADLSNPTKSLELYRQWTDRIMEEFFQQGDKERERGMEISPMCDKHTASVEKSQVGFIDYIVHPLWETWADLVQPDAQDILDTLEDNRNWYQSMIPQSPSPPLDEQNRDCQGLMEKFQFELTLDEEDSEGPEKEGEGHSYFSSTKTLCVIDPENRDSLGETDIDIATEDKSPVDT
Ubiquitin carboxyl-terminal hydrolase 1 (Homo sapiens), sequence (O94782 whole entry, looked up): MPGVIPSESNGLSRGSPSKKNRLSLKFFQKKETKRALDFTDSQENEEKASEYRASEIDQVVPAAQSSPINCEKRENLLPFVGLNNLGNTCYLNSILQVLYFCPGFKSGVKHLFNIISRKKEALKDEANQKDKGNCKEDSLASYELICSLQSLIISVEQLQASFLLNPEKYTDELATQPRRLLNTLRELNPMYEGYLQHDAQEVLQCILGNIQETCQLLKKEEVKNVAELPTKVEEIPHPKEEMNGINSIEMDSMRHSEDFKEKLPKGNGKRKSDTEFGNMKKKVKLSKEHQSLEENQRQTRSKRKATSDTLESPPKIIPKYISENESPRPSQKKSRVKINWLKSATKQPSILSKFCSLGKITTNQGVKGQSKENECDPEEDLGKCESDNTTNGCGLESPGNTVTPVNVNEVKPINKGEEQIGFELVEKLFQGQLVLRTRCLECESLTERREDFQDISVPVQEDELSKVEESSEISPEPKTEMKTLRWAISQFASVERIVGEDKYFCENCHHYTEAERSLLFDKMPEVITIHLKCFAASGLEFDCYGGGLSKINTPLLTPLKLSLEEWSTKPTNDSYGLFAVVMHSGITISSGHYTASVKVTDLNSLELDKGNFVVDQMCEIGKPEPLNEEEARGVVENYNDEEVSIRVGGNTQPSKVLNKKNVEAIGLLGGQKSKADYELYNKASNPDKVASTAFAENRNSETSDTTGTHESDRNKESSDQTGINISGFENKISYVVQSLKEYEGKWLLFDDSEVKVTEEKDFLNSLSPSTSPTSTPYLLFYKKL
Cytochrome P450 3A4 (Homo sapiens), sequence (P08684 whole entry, looked up): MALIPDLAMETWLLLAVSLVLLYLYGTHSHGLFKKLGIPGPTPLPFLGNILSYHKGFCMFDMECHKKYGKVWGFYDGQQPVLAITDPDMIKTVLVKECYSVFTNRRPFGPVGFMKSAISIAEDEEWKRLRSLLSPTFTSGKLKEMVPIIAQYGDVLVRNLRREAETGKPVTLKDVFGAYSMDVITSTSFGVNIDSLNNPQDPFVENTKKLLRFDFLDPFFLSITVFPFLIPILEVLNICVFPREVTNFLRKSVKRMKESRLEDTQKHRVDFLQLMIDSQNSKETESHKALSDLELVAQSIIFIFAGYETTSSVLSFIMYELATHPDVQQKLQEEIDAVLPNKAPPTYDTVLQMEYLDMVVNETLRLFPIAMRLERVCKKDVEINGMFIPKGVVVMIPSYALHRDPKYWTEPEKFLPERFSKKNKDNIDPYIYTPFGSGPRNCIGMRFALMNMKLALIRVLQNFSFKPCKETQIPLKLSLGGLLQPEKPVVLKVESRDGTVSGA
Glucocorticoid receptor (Homo sapiens), sequence (P04150 whole entry, looked up, the tested form may be a part): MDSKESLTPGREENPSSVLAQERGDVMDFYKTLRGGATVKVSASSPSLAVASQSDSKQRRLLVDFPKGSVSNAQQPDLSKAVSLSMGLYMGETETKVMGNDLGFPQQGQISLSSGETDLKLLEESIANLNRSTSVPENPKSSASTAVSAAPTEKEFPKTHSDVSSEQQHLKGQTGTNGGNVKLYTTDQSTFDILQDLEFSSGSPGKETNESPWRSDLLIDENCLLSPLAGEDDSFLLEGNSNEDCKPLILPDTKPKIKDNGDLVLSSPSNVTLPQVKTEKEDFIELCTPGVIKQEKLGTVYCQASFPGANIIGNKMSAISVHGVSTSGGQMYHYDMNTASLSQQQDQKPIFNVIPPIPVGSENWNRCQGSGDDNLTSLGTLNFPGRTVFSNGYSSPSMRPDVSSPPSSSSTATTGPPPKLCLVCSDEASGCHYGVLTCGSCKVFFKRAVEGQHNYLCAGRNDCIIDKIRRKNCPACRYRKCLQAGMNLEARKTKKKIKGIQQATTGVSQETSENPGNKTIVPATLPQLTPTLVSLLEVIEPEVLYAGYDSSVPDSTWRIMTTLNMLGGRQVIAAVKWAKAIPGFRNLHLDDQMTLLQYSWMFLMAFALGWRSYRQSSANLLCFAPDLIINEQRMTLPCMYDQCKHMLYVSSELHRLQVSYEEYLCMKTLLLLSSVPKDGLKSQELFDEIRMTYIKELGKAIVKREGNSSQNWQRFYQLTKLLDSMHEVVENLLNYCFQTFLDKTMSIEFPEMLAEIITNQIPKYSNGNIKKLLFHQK
Lysosomal acid glucosylceramidase (Homo sapiens), sequence (P04062 whole entry, looked up): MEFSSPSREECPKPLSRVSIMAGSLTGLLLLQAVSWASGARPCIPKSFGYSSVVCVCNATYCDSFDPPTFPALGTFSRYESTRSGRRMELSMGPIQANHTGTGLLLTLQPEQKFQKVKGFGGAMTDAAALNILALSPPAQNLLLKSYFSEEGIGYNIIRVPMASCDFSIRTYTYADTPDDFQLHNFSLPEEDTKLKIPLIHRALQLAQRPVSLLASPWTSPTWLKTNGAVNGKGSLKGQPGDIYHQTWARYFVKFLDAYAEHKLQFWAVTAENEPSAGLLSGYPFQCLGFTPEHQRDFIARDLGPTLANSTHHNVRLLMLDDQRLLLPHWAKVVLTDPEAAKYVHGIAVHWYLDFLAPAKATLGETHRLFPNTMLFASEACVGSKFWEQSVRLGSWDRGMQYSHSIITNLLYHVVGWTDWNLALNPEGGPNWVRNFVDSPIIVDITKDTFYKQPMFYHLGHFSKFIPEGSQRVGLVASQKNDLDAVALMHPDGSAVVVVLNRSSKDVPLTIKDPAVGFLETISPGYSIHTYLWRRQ
Cytochrome P450 2D6 (Homo sapiens), sequence (P10635 whole entry, looked up): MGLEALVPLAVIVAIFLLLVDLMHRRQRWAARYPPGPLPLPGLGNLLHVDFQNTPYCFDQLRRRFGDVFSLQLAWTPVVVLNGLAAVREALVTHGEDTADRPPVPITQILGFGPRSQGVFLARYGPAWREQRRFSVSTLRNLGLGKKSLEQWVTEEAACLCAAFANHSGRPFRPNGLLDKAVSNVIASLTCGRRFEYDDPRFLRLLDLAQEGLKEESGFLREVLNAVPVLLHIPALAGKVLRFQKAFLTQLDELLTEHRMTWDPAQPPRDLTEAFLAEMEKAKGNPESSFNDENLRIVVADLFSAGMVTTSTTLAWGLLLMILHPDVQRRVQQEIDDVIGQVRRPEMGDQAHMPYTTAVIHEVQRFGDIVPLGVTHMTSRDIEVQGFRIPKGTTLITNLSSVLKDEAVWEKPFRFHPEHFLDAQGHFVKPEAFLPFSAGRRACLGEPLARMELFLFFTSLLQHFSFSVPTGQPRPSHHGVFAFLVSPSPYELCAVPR
Cytochrome P450 1A2 (Homo sapiens), sequence (P05177 whole entry, looked up): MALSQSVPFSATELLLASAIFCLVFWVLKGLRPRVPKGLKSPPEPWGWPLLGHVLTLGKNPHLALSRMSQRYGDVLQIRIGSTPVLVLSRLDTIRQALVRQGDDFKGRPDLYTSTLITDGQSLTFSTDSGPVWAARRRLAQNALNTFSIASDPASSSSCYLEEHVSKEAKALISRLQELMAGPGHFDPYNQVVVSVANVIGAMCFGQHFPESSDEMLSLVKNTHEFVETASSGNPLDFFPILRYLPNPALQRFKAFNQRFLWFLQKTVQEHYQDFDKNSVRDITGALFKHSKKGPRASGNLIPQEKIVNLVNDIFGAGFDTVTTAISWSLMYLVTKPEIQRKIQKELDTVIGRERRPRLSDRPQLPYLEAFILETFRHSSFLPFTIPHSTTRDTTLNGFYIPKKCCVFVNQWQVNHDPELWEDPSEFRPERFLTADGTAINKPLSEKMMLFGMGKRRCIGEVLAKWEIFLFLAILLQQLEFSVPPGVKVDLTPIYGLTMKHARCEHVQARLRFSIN

SMILES	Potency [1]	activity change, negative = inhibition [2]	activity change, negative = inhibition [3]	activity, negative = inhibition [4]	Potency [5]	Potency [6]	Potency [7]	Potency [8]	outcome [9]	activity change, negative = inhibition [10]	max response [10, 19] [%]	max response [10, 20] [%]	outcome [11]	Potency [12]	Potency [13]	Potency [14]	Potency [15]	activation [16]	Potency [17]	Potency [18]
Cc1cccc(CNc2ncnc3ccc(-c4ccccc4C#N)cc23)c1	> 11.4 µM (inactive)	-28.4% (inactive)	12.9% (inactive)	-7.62% (inactive)	> 46 µM (inactive)	> 46 µM (inactive)	inactive	inactive	inactive	0.748% (inactive)	4.98	4.86	inactive	–	–	–	–	–	–	–
O=C(c1cnccn1)N1CCC[C@@]2(CCN(Cc3ccccc3)C2)C1	> 11.4 µM (inactive)	5.08% (inactive)	6.26% (inactive)	1.17% (inactive)	–	> 46 µM (inactive)	inactive	–	–	1.97% (inactive)	8.78	13.2	inactive	inactive	–	–	–	–	–	–
COc1ccccc1CN1CCCC2(CCN(C(=O)c3cnccn3)CC2)C1	> 11.4 µM (inactive)	4.14% (inactive)	–	–	–	> 46 µM (inactive)	inactive	–	–	3.91% (inactive)	-6.38	0.432	inactive	inactive	inactive	inactive	–	–	–	–
CN(C)Cc1ccccc1-c1cc(N(C)C)ncn1	> 11.4 µM (inactive)	-1.87% (inactive)	-11.7% (inactive)	7.42% (inactive)	> 46 µM (inactive)	> 46 µM (inactive)	inactive	inactive	inactive	5.84% (inactive)	8.47	12	inactive	inactive	–	–	1.26 µM (active)	5.79% (inactive)	inactive	–
O=C(Nc1cccc(F)c1)N1CC2(CCN(C(=O)c3cccc(F)c3)CC2)C1	> 11.4 µM (inactive)	-21.6% (inactive)	22.7% (inactive)	-4.12% (inactive)	–	> 46 µM (inactive)	inactive	–	–	1.48% (inactive)	1.76	6.4	inactive	inactive	–	–	–	–	–	–
Cc1noc(C)c1-c1nc(NCc2cccnc2)c2ccccc2n1	> 11.4 µM (inactive)	2.83% (inactive)	-10.7% (inactive)	-14.2% (inactive)	> 46 µM (inactive)	> 46 µM (inactive)	inactive	inactive	inactive	11.8% (inactive)	12.2	21	inactive	–	–	–	–	–	–	–
Cc1ccccc1-c1cncnc1NC1CCNCC1	> 11.4 µM (inactive)	11.7% (inactive)	-1.26% (inactive)	20.9% (inactive)	> 46 µM (inactive)	> 46 µM (inactive)	inactive	inactive	inactive	3.19% (inactive)	12.9	16	inactive	inactive	–	–	–	–	inactive	–
O=C(c1csnn1)N1CCC[C@@]2(CCN(Cc3cc(C(F)(F)F)cc(C(F)(F)F)c3)C2)C1	> 11.4 µM (inactive)	-0.847% (inactive)	2.05% (inactive)	-8.74% (inactive)	–	> 46 µM (inactive)	inactive	–	–	5.01% (inactive)	20.3	22.1	inactive	inactive	–	–	–	–	–	–
COc1ncc2nc(-c3cn(C)c4ccccc34)c(=O)n(Cc3ccc(F)cc3)c2n1	> 11.4 µM (inactive)	10.6% (inactive)	-4.65% (inactive)	20.2% (inactive)	> 9.22 µM (inactive)	> 46 µM (inactive)	inactive	–	–	3.02% (inactive)	18.8	23.9	inactive	inactive	–	inactive	–	–	–	6.31 µM (active)
COC(=O)N1CCC2(CC1)CCN(C(c1ccccc1)c1ccccc1)CC2	> 11.4 µM (inactive)	-7.14% (inactive)	–	–	–	> 46 µM (inactive)	inactive	–	–	2.35% (inactive)	5.65	12.4	inactive	inactive	inactive	12.6 µM (active)	7.94 µM (active)	–	–	–
c1cncc(-c2nccc(-n3ccnc3)n2)c1	> 11.4 µM (inactive)	-19.4% (inactive)	1.68% (inactive)	-2.73% (inactive)	> 46 µM (inactive)	> 46 µM (inactive)	inactive	inactive	inactive	7.22% (inactive)	3.87	13.2	inactive	inactive	–	–	–	–	inactive	–
CC(=O)NCCNc1nc(-c2ccccc2CN(C)C)nc2ccccc12	> 11.4 µM (inactive)	6.16% (inactive)	2.15% (inactive)	13.7% (inactive)	> 46 µM (inactive)	> 46 µM (inactive)	inactive	inactive	inactive	5.82% (inactive)	13.1	18.7	inactive	inactive	–	–	–	–	inactive	–
Cc1cccc(CNc2cc(-c3ccoc3)ncn2)c1	> 11.4 µM (inactive)	-15.6% (inactive)	12% (inactive)	-3.91% (inactive)	> 46 µM (inactive)	> 46 µM (inactive)	inactive	inactive	inactive	5.52% (inactive)	-1.87	6.63	inactive	inactive	–	inactive	–	–	–	7.94 µM (active)

Reference: PubChem BioAssay (NCATS)
